Assay results reported in PubChem BioAssay.
Calls of active or inactive are those of the source.

How the values were obtained:
[1] = E. coli DRC41 culture turbidity changes, primary screen, E. coli filamentation inducer project, strain DRC41, OD650, 48 h (AID 1152);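 further: E. coli MC1000 strain DRC41 lacking acrAB efflux pump and sulA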; conditions: E. coli DRC41 (acrAB sulA), higher = more signal, called active from +8 up or from −8 down
[2] = small-molecule binders of probe aLefty1, primary screen, biochemical, small-molecule microarray, 635/667 nm fluorescence (AID 1153); conditions: higher = more signal;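 further: score merges spot fluorescence with signal-to-noise ratio from the scanned slide images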
[3] = PSAC antagonists in infected red cells, primary screen, cell-based, P. falciparum Indochina, OD700, 1 h (AID 1154); conditions: P. falciparum Indochina infected RBC osmotic lysis, higher = more signal, called active from +8 up or from −8 down
[4] = PSAC antagonists in infected red cells, primary screen, cell-based, P. falciparum Indochina, OD700, 2 h (AID 1155);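 further: lysis reports solute entry through the parasite surface anion channel PSAC; channel blockers reduce lysis of infected cells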; conditions: P. falciparum Indochina infected erythrocytes, osmotic lysis OD700; higher = more signal, called active from +8 up or from −8 down
[5] = osmotic lysis modulators in infected erythrocytes, primary screen, PSAC antagonist project, cell-based, P. falciparum Indochina, OD700, 3 h (AID 1156); conditions: higher = more signal, called active from +8 up or from −8 down
[6] = PSAC antagonists in infected red cells, primary screen, cell-based, P. falciparum Indochina, OD700, 18 h (AID 1157); conditions: P. falciparum Indochina infected erythrocytes, osmotic lysis OD700, 18 h; higher = more signal, called active from +8 up or from −8 down
[7] = modulators of S6 phosphorylation in cells, primary screen, cell-based, A549, cytoblot, luminescence, serum-stimulated (AID 1158); conditions: A549 phospho-S6 cytoblot, 5 h, higher = more signal;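 further: serum-stimulated A549 lung adenocarcinoma cells; signal is phosphorylated S6 detected by cytoblot immunostaining with HRP secondary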
[8] = target: NADPH oxidase 2 (Homo sapiens) (UniProt P04839); experiment: NOX2-dependent H2O2 signal modulators, primary screen, NOX inhibitor project, cell-based, HEK293-NOX2, PMA-stimulated, Amplex Red fluorescence (AID 1159); conditions: 45 min, higher = more signal, called active from +8 up or from −8 down; further: test concentration not given here
[9] = target: NADPH oxidase 4 (Homo sapiens) (UniProt Q9NPH5); experiment: NOX4-dependent H2O2 signal modulators, primary screen, NOX inhibitor project, cell-based, HEK293-NOX4, tetracycline-induced, Amplex Red fluorescence (AID 1160); conditions: 45 min, higher = more signal, called active from +8 up or from −8 down
[10] = target: NADPH oxidase 5 (Homo sapiens) (UniProt Q96PH1); experiment: NOX5-dependent H2O2 signal modulators, primary screen, NOX inhibitor project, cell-based, HEK293-NOX5, Amplex Red fluorescence (AID 1161); conditions: HEK293-NOX5, ionomycin, 45 min, higher = more signal
[11] = A549 cell viability effects, profiling panel, calcein-AM fluorescence, 48 h, basal (AID 1162); conditions: higher = more signal; further: test concentration not given here
[12] = adipocyte viability effects, profiling panel, cell-based, 3T3-L1 adipocytes, calcein-AM fluorescence, 48 h, basal (AID 1163); conditions: 3T3-L1 adipocytes viability, higher = more signal; further: test concentration not given here
[13] = HepG2 cell viability effects, profiling panel, calcein-AM fluorescence, 48 h, basal (AID 1164); conditions: higher = more signal; further: test concentration not given here
[14] = MM1S cell viability effects, profiling panel, calcein-AM fluorescence, 48 h, basal (AID 1165); conditions: higher = more signal;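 further: viability of MM1S multiple myeloma cells under basal unstimulated conditions; test concentration not given here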
[15] = basal RPMI8226 viability, no added stimulus, profiling panel, cell-based, calcein-AM fluorescence, 48 h, PK04 Diversity Set (AID 1166); conditions: RPMI8226 myeloma viability, higher = more signal;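 further: cells grown under basal conditions without added stimulus; test concentration not given here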
[16] = basal HepG2 mitochondrial membrane potential changes, profiling panel, cell-based, JC-1 fluorescence, 24 h, 100 nL compound (AID 1167); conditions: higher = more signal; further: test concentration not given here
[17] = basal 3T3-L1 adipocyte mitochondrial potential changes, profiling panel, cell-based, JC-1 fluorescence, 3T3-L1 adipocytes, 24 h, 100 nL compound (AID 1168); conditions: JC-1 mitochondrial fluorescence, higher = more signal, called active from +8 up or from −8 down; further: test concentration not given here
[18] = basal RPMI8226 mitochondrial membrane potential changes, profiling panel, cell-based, JC-1 fluorescence, 24 h, 100 nL compound (AID 1169); conditions: RPMI8226 myeloma, JC-1 mitochondrial potential fluorescence, higher = more signal; further: test concentration not given here
[19] = basal MM1S mitochondrial membrane potential changes, profiling panel, cell-based, JC-1 fluorescence, 24 h, 100 nL compound (AID 1170); conditions: higher = more signal; further: test concentration not given here
[20] = A549 lung cancer cell viability effects, profiling panel, resazurin fluorescence, 24 h, PK04 Diversity Set (AID 1171); conditions: higher = more signal, called active from +8 up or from −8 down; further: test concentration not given here

Chain of NADPH oxidase 2 (Homo sapiens) (P04839 whole entry, looked up): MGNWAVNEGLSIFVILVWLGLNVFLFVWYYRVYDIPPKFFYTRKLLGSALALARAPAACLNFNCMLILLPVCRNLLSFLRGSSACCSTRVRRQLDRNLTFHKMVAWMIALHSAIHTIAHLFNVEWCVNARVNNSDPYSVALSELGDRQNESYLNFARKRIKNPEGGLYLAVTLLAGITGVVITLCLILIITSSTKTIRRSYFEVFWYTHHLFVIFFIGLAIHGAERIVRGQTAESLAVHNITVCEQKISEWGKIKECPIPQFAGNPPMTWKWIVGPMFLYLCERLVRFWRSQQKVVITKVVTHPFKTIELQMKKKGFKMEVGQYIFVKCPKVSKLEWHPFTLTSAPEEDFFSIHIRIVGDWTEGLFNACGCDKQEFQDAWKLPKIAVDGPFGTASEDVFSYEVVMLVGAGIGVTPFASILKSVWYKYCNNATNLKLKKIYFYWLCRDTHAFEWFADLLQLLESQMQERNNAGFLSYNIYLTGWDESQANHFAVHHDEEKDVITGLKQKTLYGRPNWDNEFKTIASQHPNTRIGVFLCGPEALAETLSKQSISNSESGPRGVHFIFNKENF
Chain of NADPH oxidase 4 (Homo sapiens) (Q9NPH5 whole entry, looked up): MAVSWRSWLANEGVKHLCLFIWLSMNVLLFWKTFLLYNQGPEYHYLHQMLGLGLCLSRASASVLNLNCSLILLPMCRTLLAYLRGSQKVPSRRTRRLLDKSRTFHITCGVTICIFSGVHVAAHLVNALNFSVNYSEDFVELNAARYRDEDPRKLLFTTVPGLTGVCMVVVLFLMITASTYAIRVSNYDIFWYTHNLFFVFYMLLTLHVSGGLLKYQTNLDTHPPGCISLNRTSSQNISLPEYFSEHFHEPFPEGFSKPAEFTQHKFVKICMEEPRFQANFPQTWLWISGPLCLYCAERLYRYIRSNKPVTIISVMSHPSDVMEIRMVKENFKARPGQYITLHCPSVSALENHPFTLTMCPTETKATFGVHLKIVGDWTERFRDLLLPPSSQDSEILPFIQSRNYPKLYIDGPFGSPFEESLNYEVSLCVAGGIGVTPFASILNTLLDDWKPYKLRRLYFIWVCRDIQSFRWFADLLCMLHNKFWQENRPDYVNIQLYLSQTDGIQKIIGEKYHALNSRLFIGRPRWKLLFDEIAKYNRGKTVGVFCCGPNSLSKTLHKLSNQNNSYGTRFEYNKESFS
Chain of NADPH oxidase 5 (Homo sapiens) (Q96PH1 whole entry, looked up): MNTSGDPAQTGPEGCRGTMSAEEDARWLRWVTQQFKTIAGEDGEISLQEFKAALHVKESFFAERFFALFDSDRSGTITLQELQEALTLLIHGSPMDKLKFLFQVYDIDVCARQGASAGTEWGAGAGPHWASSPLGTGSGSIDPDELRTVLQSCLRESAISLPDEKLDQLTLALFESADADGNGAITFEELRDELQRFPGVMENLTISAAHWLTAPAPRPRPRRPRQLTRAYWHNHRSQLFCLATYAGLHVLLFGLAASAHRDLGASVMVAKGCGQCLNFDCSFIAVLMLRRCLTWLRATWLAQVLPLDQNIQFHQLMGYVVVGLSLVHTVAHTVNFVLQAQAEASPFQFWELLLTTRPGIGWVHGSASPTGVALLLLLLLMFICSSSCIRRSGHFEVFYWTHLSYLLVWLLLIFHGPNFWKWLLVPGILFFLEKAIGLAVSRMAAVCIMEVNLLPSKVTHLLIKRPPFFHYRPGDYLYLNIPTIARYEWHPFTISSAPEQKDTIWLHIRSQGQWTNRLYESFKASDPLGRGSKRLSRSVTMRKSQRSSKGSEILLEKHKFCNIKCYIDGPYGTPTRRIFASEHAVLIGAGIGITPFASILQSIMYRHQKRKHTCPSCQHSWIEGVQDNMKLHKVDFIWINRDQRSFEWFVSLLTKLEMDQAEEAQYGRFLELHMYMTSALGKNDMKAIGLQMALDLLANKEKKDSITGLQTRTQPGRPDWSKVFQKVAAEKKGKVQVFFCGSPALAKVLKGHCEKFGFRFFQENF

| Structure (SMILES) | z-score [1] | composite z-score [2] | z-score [3] | z-score [4] | z-score [5] | z-score [6] | z-score [7] | z-score [8] | z-score [9] | z-score [10] | z-score [11] | z-score [12] | z-score [13] | z-score [14] | z-score [15] | z-score [16] | z-score [17] | z-score [18] | z-score [19] | z-score [20] |
| --- | --- | --- | --- | --- | --- | --- | --- | --- | --- | --- | --- | --- | --- | --- | --- | --- | --- | --- | --- | --- |
| C[C@]12C(=O)N(CCO)[C@@H]3C(=O)N(c4ccc(Cl)cc4)CC=CC31O[C@@H]1/C=C\CCCOC(=O)C12 (stereo not given in full) | -0.295 (inactive) | 0.161 | 0.505 (inactive) | 0.176 (inactive) | 0.228 (inactive) | 0.359 (inactive) | -0.362 | 1.96 (inactive) | -0.22 (inactive) | 2.65 | 0.614 | 1.38 | 0.488 | 0.971 | -0.966 | -0.646 | -0.766 (inactive) | -0.129 | 1.61 | -1.3 (inactive) |
| COc1ccc(C(=O)Nc2ccc(CN3C(=O)[C@@]4(O[C@@H](CC(=O)N(CCO)Cc5ccccc5)[C@H]([Si](C)(C)c5ccc(OC)cc5)[C@H]4C)c4ccccc43)cc2)cc1 | 1.73 (inactive) | -0.115 | 16.6 (active) | 2.82 (inactive) | 0.467 (inactive) | -0.236 (inactive) | 1.21 | 1.06 (inactive) | 1.39 (inactive) | 2.59 | -0.86 | 1.4 | -1.04 | -0.507 | -1.47 | 0.656 | 0.816 (inactive) | -0.931 | -0.493 | -0.861 (inactive) |
| C=C(COC)C(=O)CC[C@@H](OC(=O)c1ccccc1-c1ccccc1C(=O)O)c1ccccc1OCCO | -0.564 (inactive) | -0.103 | 5.01 (inactive) | 0.281 (inactive) | 1.03 (inactive) | -0.209 (inactive) | -0.813 | 0.26 (inactive) | -0.182 (inactive) | -0.933 | -0.184 | 0.615 | -0.248 | -3.31 | -3.75 | -1.13 | -0.305 (inactive) | -0.88 | -1.84 | 0.393 (inactive) |
| C=C(C(=O)CC[C@@H](OC(=O)c1ccccc1-c1ccccc1C(=O)O)c1ccc(OCCO)cc1)C(C)C | -0.383 (inactive) | 0.312 | 13.6 (active) | 1.37 (inactive) | 1.2 (inactive) | 0.405 (inactive) | -0.26 | 1.43 (inactive) | 0.123 (inactive) | -1.3 | -0.514 | 0.517 | 0.654 | -3.22 | -2.98 | -0.556 | -1.2 (inactive) | -0.787 | -0.547 | -0.0237 (inactive) |
| CN(C)CCCCNC(=O)[C@H]1C[C@H]2C(=O)N[C@@H](CCCCN(C)C)C(=O)N2[C@H]1c1ccc(O)cc1 | 2.41 (inactive) | -0.299 | -0.418 (inactive) | -0.546 (inactive) | 0.589 (inactive) | -1.34 (inactive) | 0.859 | 0.109 (inactive) | 0.504 (inactive) | 0.875 | 0.897 | 0.613 | 0.218 | 0.428 | 1.26 | 0.754 | 0.903 (inactive) | -0.623 | -0.379 | 1.2 (inactive) |
| COC(=O)[C@@]1(Cc2ccc(F)cc2)[C@H]2c3cc(C(=O)N(C)C)n(Cc4ccsc4Br)c3C[C@H]2CN1C(=O)c1ccccc1 | -1.62 (inactive) | 1.06 | 3.86 (inactive) | 0.413 (inactive) | 0.952 (inactive) | 0.765 (inactive) | -0.155 | -2.09 (inactive) | -5.46 (inactive) | -2.35 | -0.981 | -0.291 | 0.191 | -0.766 | -0.985 | 2.64 | 0.18 (inactive) | 0.415 | -1.17 | -0.836 (inactive) |
| C=CC[C@H](O)c1ccc(O)c2ccccc12 | 0.675 (inactive) | -0.0163 | 1.28 (inactive) | 0.439 (inactive) | 0.168 (inactive) | 0.45 (inactive) | -0.323 | -5.36 (inactive) | -1.98 (inactive) | 1.42 | 0.902 | -0.0385 | -0.817 | -2.84 | -3.71 | -2.13 | 0.241 (inactive) | -0.752 | -1.71 | -0.409 (inactive) |
| C=CCNC(=O)[C@H]1[C@@H]2C(=O)O[C@@H](c3ccccc3)[C@@H](c3ccccc3)N2[C@@H](c2ccc(OCCO)cc2)[C@]12C(=O)N(C(=O)OCCOC)c1ccc(C#CCC(C(=O)OC)C(=O)OC)cc12 | -0.335 (inactive) | 0.123 | 4.28 (inactive) | 1.28 (inactive) | 0.743 (inactive) | 0.656 (inactive) | -0.116 | 1.64 (inactive) | 0.791 (inactive) | 0.621 | 1.32 | 0.0681 | 0.811 | 0.495 | -0.749 | -0.517 | 0.566 (inactive) | -0.82 | -1.58 | -0.0048 (inactive) |
| COC(=O)[C@@]1(Cc2ccc(F)cc2)[C@@H]2C(=CC(=O)[C@H]2CC(=O)C(=O)N2CCCC2)CN1C(=O)c1ccccc1 | -1.18 (inactive) | 1.45 | 3.94 (inactive) | -0.607 (inactive) | -2.12 (inactive) | -1.03 (inactive) | 1.84 | -3.72 (inactive) | -5.14 (inactive) | -4.38 | -1.77 | 1.16 | -1.32 | -2.6 | -4.29 | 3.9 | -0.568 (inactive) | -0.686 | -2.82 | -1.97 (inactive) |
